Test [1] can be described thus: P-glycoprotein substrates identified in KB-3-1 adenocarcinoma cell line, qHTS therapeutic library screen (AID 1346986). Note: nearly all actives have a fitted effect of over 60% in size. Put shortly:
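Compounds were tested in dose-response against KB-3-1 and KB-8-5-11 cells at 37 degree C for 72 h, and viability was measured by luminescence. AC50 values came from curve fitting with class-based activity calls.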

Test [2] is described as follows: qHTS drug screen for cell cycle checkpoint inhibitors in PARPi-resistant BRCA-mutant ovarian cancer cell lines. (AID 1963452; calls by dose curve). The note with it: PEO1/OlaR viability, CellTiter-Glo luminescence, 96 h, stronger effect = lower value. The procedure, abridged: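 PEO1, PEO4 and PEO1/OlaR ovarian cancer cells, 600 per well, exposed 96 h at 37C to a dilution series. Viability read by CellTiter-Glo luminescence, normalized to DMSO and empty wells; activity summarized as Z-AUC.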
On the technique in general: qHTS replaces the single test concentration by a dilution series.

Test [3] can be described thus: P-glycoprotein substrates identified in KB-8-5-11 adenocarcinoma cell line, qHTS therapeutic library screen (AID 1346987). Note: % is set by controls: 0 for no effect and ±100 for the full control effect; nearly all actives have a fitted effect of over 65% in size. The procedure, abridged:
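KB-8-5-11: colchicine-selected sub-line of KB-3-1 over-expressing P-gp; assay medium lacked colchicine. 72 h drug exposure at 37 degree C, CellTiter-Glo.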

Test [4] relates to Zika virus NS2B-NS3 protease (unlinked complex). The test is described as follows: Primary screen GU Rhodamine qHTS for Zika virus inhibitors: Unlinked NS2B-NS3 protease assay (AID 1347159). Note: % is set by controls: 0 for no effect and ±100 for the full control effect; nearly all actives have a fitted effect of over 60% in size. The procedure, abridged: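 Noncovalent NS2B hydrophilic domain/NS3 protease complex (25 nM final) in 10 mM Tris-HCl pH 8.0, 0.01% Tween 20, preincubated 15 min with compounds (up to 114 microM), then 1.5 microM Rhodamine110 substrate. Fluorescence change over 15 min fitted to 4-parameter Hill.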

Test [5] addresses Cytochrome P450 2D6 (Homo sapiens) (UniProt P10635). The test is described as follows: Cytochrome P450 family 2 subfamily D member 6 (CYP2D6) small molecule antagonists: luciferase biochemical (cell-free) qHTS assay (AID 1645840; active = well fitted curve in the direction sought with a large enough effect in the repeat runs; an effect the other way counts as inactive or inconclusive; note: nearly all actives have a fitted effect of over 55% in size; note: potency is the fitted concentration of half-maximal effect). The procedure, abridged: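 P450-Glo luminescent screen: recombinant CYP2D6 enzyme–proluciferin substrate mix preincubated with compound 10 min at room temperature, then NADPH regeneration added for 1 h at room temperature. Detection reagent added for 20 min; luciferin light read as relative luminescence units.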

In test [6] the target is Cytochrome P450 2C9 (Homo sapiens) (UniProt P11712). The test is described as follows: Cytochrome P450 family 2 subfamily C member 9 (CYP2C9) small molecule antagonists: luciferase biochemical (cell-free) qHTS assay (AID 1645842; active = well fitted curve in the direction sought with a large enough effect in the repeat runs; an effect the other way counts as inactive or inconclusive; note: potency is the fitted concentration of half-maximal effect; nearly all actives have a fitted effect of over 55% in size). The procedure, abridged: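 Luminescence, after 20 min with luciferin detection reagent, reflected CYP2C9 turnover during a 1 h NADPH-driven reaction at 37C. Enzyme-substrate mix contained 0.4% bovine serum albumin and was preincubated with compound 10 min at room temperature.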

Test [7] has as its system CRL-7250. In words: Cytotoxic Profiling of Annotated Libraries Using Quantitative High-Throughput Screening (AID 1296008). For max response: % is set by controls: 0 for no effect and ±100 for the full control effect. Note: nearly all actives have a fitted effect of over 60% in size. Note: potency is the fitted concentration of half-maximal effect. The note with it: Five cell lines viability, CellTiter-Glo ATP luminescence, 48-72 h; max response: stronger effect = lower value. Put shortly:
(§1)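 Cells exposed to compounds for 48 or 72 hr at 37 degrees Celsius. Viability read as ATP-coupled luminescence with CellTiter-Glo after 10 min at room temperature.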
For orientation: Cellular ATP, detected with luciferase, serves as a proxy for viable cell number.

Test [8] deals with CRL-7250. In words: qHTS assay to identify novel small-molecules to repurpose for Merkel cell carcinoma treatment (AID 1296009). Note: nearly all actives have a fitted effect of over 60% in size. The note with it: MCC and control cell lines, CellTiter-Glo viability, 72 h; series mostly up to 92 µM. The procedure, abridged: (§2)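 Cells were incubated with compound for 72 hr at 37 degree celsius before CellTiter-Glo addition. Luminescence was normalized with no-cell wells as full cytotoxicity and DMSO as baseline.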

Test [9] has as its system HACAT. The test is described as above. The note with it: MCC and control cell lines, CellTiter-Glo viability, 72 h; at 44.8 µM (top of the series) unless noted. Put shortly: as §2
Test [10] relates to SKOV3. In words: Primary qHTS to identify gynecologic anti-cancer compounds using libraries of approved drugs and bioactive compounds (AID 1345084). Note: nearly all actives have a fitted effect of over 55% in size. Note: potency is the fitted concentration of half-maximal effect. The note with it: Gynecologic cancer cell panel viability, ATPlite luminescence, 48 h; series mostly up to 57.5 µM. Put shortly: (§3)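 Cells, 1,000 per well, plated 16 h, then exposed 48 h at 37 C to compounds. Viability by ATPlite luminescence after 15 min at room temperature.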

The test system of test [11] is KB-3-1. The test is described as follows: Cytotoxic Profiling of Annotated Libraries Using Quantitative High-Throughput Screening (AID 1296008). For max response: % is set by controls: 0 for no effect and ±100 for the full control effect. Note: nearly all actives have a fitted effect of over 60% in size. Note: potency is the fitted concentration of half-maximal effect. The note with it: Five cell lines viability, CellTiter-Glo ATP luminescence, 48-72 h; max response: stronger effect = lower value. The procedure, abridged: as §1
Test [12] has as its system NIH3T3. In words: qHTS assay to identify novel small-molecules to repurpose for Merkel cell carcinoma treatment (AID 1296009). Note: nearly all actives have a fitted effect of over 60% in size. The note with it: MCC and control cell lines, CellTiter-Glo viability, 72 h; at 44.8 µM (top of the series) unless noted. The procedure, abridged: as §2
The nature of test [13]: Primary qHTS for inhibitors of nuclear receptor binding SET domain protein 2 (NSD2) in an isogenic RCH-ACV NSD2 p.E1099K mutant (9B) (AID 1645876). Note: nearly all actives have a fitted effect of over 70% in size. Note: potency is the fitted concentration of half-maximal effect.
Test [14] can be described thus: Primary qHTS for inhibitors of nuclear receptor binding SET domain protein 2 (NSD2) in an RCH-ACV wild type WT cells (2C) (AID 1645877). Note: nearly all actives have a fitted effect of over 70% in size. Note: potency is the fitted concentration of half-maximal effect.
The test system of test [15] is HeLa. In words: Primary qHTS to identify gynecologic anti-cancer compounds using libraries of approved drugs and bioactive compounds (AID 1345084). Note: nearly all actives have a fitted effect of over 55% in size. Note: potency is the fitted concentration of half-maximal effect. The note with it: Gynecologic cancer cell panel viability, ATPlite luminescence, 48 h; series mostly up to 57.5 µM. The procedure, abridged: as §3

The record followed here is PubChem BioAssay (NCATS).

Results filed as inconclusive are left out. Calls of active or inactive are those of the source. Unless noted, calls come from the whole dose curve; as a rule, active = well fitted curve in the direction sought with a large enough effect; inconclusive = small, poorly fitted or top-dose-only effect, or another doubt; inactive = no such curve, though single readings can be large; an effect the other way counts as inactive or inconclusive.

Sequence of Cytochrome P450 2D6 (Homo sapiens) (P10635 whole entry, looked up): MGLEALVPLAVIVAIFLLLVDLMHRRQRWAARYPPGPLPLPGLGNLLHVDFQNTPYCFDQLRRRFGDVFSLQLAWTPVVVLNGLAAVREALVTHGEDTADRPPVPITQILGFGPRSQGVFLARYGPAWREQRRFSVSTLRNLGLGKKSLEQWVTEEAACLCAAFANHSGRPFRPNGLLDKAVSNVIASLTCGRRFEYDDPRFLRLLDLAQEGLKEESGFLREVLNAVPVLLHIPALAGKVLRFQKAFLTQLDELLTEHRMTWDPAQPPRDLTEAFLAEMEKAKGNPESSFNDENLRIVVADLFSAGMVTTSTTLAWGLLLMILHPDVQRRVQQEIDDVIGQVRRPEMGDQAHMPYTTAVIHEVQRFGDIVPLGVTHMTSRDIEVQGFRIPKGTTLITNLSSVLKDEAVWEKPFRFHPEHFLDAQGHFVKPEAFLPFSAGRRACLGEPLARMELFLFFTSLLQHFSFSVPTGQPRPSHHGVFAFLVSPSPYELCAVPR
Sequence of Cytochrome P450 2C9 (Homo sapiens) (P11712 whole entry, looked up): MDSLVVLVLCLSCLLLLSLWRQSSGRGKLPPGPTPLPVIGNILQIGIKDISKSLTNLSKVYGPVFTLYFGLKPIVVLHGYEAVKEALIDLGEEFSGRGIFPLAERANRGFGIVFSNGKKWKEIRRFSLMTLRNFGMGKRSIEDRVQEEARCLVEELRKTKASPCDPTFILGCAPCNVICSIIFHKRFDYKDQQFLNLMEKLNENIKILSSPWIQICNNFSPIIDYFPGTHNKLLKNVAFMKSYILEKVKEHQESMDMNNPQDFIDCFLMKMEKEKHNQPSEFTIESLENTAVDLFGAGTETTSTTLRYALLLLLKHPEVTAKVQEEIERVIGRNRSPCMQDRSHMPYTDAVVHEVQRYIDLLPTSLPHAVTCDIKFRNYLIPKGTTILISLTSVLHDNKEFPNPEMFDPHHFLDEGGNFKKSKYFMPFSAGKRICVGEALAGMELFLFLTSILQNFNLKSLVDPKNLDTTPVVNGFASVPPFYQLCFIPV

Consider `CCCN(CCC)[C@@H]1CCc2ccc3[nH]c(C#N)cc3c2C1`, for which, in test [1], the Potency entry is “inactive”.

In the case of `COc1cc(C(=O)N2CC[C@@H](O)[C@@H](N)C2)cc2nc(-c3cc4ccccc4n3CC3CC3)n(C)c12`, the Z-AUC is 0.124 (inactive) in [2], 1.05 in test [2] (measured here: PEO1 parental Z-AUC) and 0.456 in [2] (measured here: PEO4 Z-AUC).

`COc1ccc2[nH]c(-c3ccccc3)c(CCN(C)C)c2c1`: the Potency entry in test [3], in test [4], in [8] and in test [10] was “inactive” throughout. The Potency was 2130 nM (active) in test [5] and 16900 nM (active) in test [6]. The call in [7] and in test [9] was inactive.

In the case of `O=C(N1CCCCC1Cc1ccccc1)n1cc(-c2ccc(-c3ccccc3)cc2)nn1` (centres undefined), the Potency result in test [4], in test [5] and in test [10] was “inactive” throughout. Moreover, the Potency in [6] was 2680 nM (active). Besides, the max response in test [7] is 2.49% (inactive); in test [11], -19% (inactive). In addition, the compound was classed as inactive in test [9] and in test [12].

Turning to `O=C(C[C@@H]1NCCC[C@H]1O)Cn1cnc2ccccc2c1=O`, in [4], the Potency result was “inactive”. Further, the Potency was 129 nM (active) in test [13]; 145 nM (active) in test [14]; 231 nM (active) in test [7]; 259 nM (active) in [11]; 1780 nM (active) in test [15].

As to `CC[C@@H]1C[C@H]2CC[C@H](O2)[C@H](C)C(=O)O[C@@H](C)C[C@@H]2CC[C@@H](O2)[C@@H](C)C(=O)O[C@H](C)C[C@H]2CC[C@H](O2)[C@H](C)C(=O)O[C@@H](C)C[C@@H]2CC[C@@H](O2)[C@@H](C)C(=O)O1`, the Potency in test [13] was 21.6 nM (active); in test [14] it was 24.2 nM (active); in test [7] it was 432 nM (active); in [11], 96.8 nM (active); in [15] it was 562 nM (active); in [10], 562 nM (active).

For `C=C(C)[C@@]12O[C@@H]1[C@@]1(C)C(=C[C@H]2O)CC[C@@H](O)[C@@H]1C`, the Potency entry in test [1], in test [4], in test [13], in test [14], in test [15] and in [10] was “inactive” in each case. In addition, the max response in test [7] was -1.42% (inactive). The compound was called inactive in [11].

With `CCC1CN2CCC3(C(=O)Nc4cccc(O)c43)C2CC1/C(=C/OC)C(=O)OC` (centres undefined), the Potency result in test [3], in [4], in [13], in test [14], in [15] and in test [10] was “inactive” throughout. Besides, the max response was -15.5% (inactive) in [7] and -16.6% (inactive) in [11]. Moreover, the outcome in test [9] was “inactive [at 17.4 µM]”.

Take `COC(=O)[C@@]1(C)C(=O)C=C[C@]2(C)c3c(O)cc(C(C)C)cc3[C@H](O)[C@@H](OC(C)=O)C12` (some centres undefined): the Potency entry in test [3], in [4], in test [8], in test [15] and in test [10] was “inactive” each time. Further, the result in test [7] was inactive. The outcome in test [9] is “inactive [at 17.4 µM]”.

Take `CO[C@H]1C[C@H](O[C@H]2CC[C@]3(C=O)[C@H]4CC[C@]5(C)[C@@H](C6=CC(=O)OC6)CC[C@]5(O)[C@@H]4CC[C@]3(O)C2)O[C@H](C)[C@H]1O`: in test [4], the Potency result is “inactive”. Moreover, the Potency was 39.9 nM (active) in [13]; 89.3 nM (active) in [14]; 112 nM (active) in [7]; 126 nM (active) in test [11]; 141 nM (active) in test [15]; 141 nM (active) in test [10]. Moreover, the outcome in test [12] is “inactive [at 17.4 µM]”.
